Literature values as cited in PubChem BioAssay AID977611.
The campaign covered roughly 3,900 compounds. About 3,900 (100%) were called active. The limit is not given here; nearly all actives have Kd up to about 4200 µM. So high a share suggests a set chosen from earlier hits. The list shows a part of the results. Starred links: 1 amine or outer side, 2 acyl side, 3 side chain; linkers in the order of their positions; H or OH if unused. Where a SMILES comes first, the peptide text is derived from it. Non-standard residues stand in square brackets, D forms with d. Square brackets hold non-standard residues; d marks the D form. Residues, ends and D or L forms follow the SMILES beside them. Peptide text beside a SMILES is read from it. [ ]: non-standard residue; d: D form. The star is where a group is joined. *: point of attachment. X1 = C[C@@H]1CCCN1*; Lys(Me3) = C[N+](C)(C)CCCC[C@H](N)C(=O)O; Orn(CH(NH2)2) = NC(N)NCCC[C@H](N)C(=O)O; Propyl = CCC*

Assay: PubChem AID 977611
Settings: PDB protein-ligand complexes, literature Kd

## NC(=O)CC[C@H](NC(=O)CCc1ccc(-c2cc(-c3ccccc3)cs2)cc1)C(=O)N[C@@H](CCC(=O)O)C(N)=O
protein: Macrophage metalloelastase, PDB entry 3tsk
  Kd: 0.067 µM (active)

## CCC(CC)Nc1cc(C)nc(Oc2c(C)cc(C)cc2C)c1C
protein: Corticotropin-releasing factor receptor 1, T4-Lysozyme chimeric construct, PDB entry 4k5y
  Kd: 0.0067 µM (active)

## C=C/C(C)=C\[C@@]1(C)SC(=O)C(C(C)=O)=C1O
protein: 3-OXOACYL-[ACYL-CARRIER-PROTEIN] SYNTHASE 1, PDB entry 4c6u
  Kd: 25.6 µM (active)
protein: 3-OXOACYL-[ACYL-CARRIER-PROTEIN] SYNTHASE 1, PDB entry 4c6v
  Kd: 25.6 µM (active)

## C=C/C(C)=C/[C@@]1(C)SC(=O)/C(=C(\O)C(F)(F)F)C1=O
protein: 3-OXOACYL-[ACYL-CARRIER-PROTEIN] SYNTHASE 1, PDB entry 4c73
  Kd: 12.1 µM (active)

## CNc1nc2c(CC[C@H]3O[C@@H](OC)[C@H](OC)[C@@H]3O)c3nc(N)[nH]c(=O)c3cc2[nH]1
protein: tRNA guanine transglycosylase (TGT), PDB entry 4lbu
  Kd: 0.276 µM (active)

## CNc1nc2c(CC[C@H]3O[C@@H](OC)[C@H](O)[C@@H]3O)c3nc(N)[nH]c(=O)c3cc2[nH]1
protein: tRNA guanine transglycosylase (TGT), PDB entry 4leq
  Kd: 0.288 µM (active)

## O=C(O)c1ccc2nsnc2c1
protein: Pantothenate synthetase (T2A, E77G mutation), PDB entry 4ddm
  Kd: 3500 µM (active)

## COc1ccc([C@H]2OC[C@H](C)[C@@H]([C@@H](C)[C@@H](OC)[C@@H](C)CCC(=O)[C@H](C)[C@@H](C/C=C/N(C)C=O)OC)O2)cc1
protein: Actin, alpha skeletal muscle, PDB entry 4k43
  Kd: 0.132 µM (active)

## CC(C)C[C@H](NC(=O)[C@H](Cc1ccc(O)cc1)NC(=O)[C@H](CCC(=O)O)NC(=O)[C@H](CCC(=O)O)NC(=O)[C@H](Cc1c[nH]c2ccccc12)NC(=O)[C@H](CO)NC(=O)[C@@H](NC(=O)[C@H](Cc1ccccc1)NC(=O)[C@@H](NC(=O)[C@@H](N[C@@H](C)O)[C@@H](C)O)C(C)C)[C@@H](C)O)C(=O)N[C@@H](CC(=O)O)C(=O)N[C@@H](Cc1c[nH]c2ccccc12)C(=O)N[C@H](C(N)=O)C(C)C (H-[X1]VFTSWEEYLDWV-NH2)
protein: Proprotein convertase subtilisin/kexin type 9, PDB entry 4nmx
  Kd: 0.66 µM (active)

## CC[C@H](C)[C@H](NC(=O)CNC(=O)[C@H](CCC(=O)O)NC(=O)[C@@H](N)CCC(=O)O)C(=O)N[C@@H](Cc1c[nH]c2ccccc12)C(=O)N[C@@H](C)C(=O)O (H-EEGIWA-OH)
protein: RIM1? PDZ Domain, PDB entry 1zub
  Kd: 0.27 µM (active)

## H-DDYLWGLEAGEGISDLFD-OH
protein: retinoblastoma (Rb), PDB entry 1n4m
  Kd: 0.19 µM (active)

## CC1(C)Nc2nc(N)[nH]c(=O)c2N=C1C(=O)NCC(=O)NCCS(=O)(=O)C[C@H]1O[C@@H](n2cnc3c(N)ncnc32)[C@H](O)[C@@H]1O
protein: 2-amino-4-hydroxy-6-hydroxymethyldihydropteridine pyrophosphokinase/dihydropteroate synthase HPPK-DHPS, PDB entry 4pzv
  Kd: 2 µM (active)

## CCCOC[C@H](NC(=O)[C@@H](NC(=O)[C@@H]1CCCN1C(=O)[C@@H](NC(=O)[C@@H](NC(C)=O)C(C)C)[C@@H](C)O)C(C)C)C(=O)N[C@H](C(=O)N[C@@H](C)C(N)=O)[C@@H](C)O (Ac-VTPVS(Propyl)TA-NH2)
protein: UDP-N-ACETYLGLUCOSAMINE--PEPTIDE N-ACETYLGLUCOSAMINYLTRANSFERASE 110 KDA SUBUNIT, PDB entry 4cdr
  Kd: 7.9 µM (active)

## CC(=O)N[C@H](C(=O)N1CCC[C@H]1C(=O)N1CCC[C@H]1C(=O)N1CCC[C@H]1C(=O)N[C@H](C(=O)N1CCC[C@H]1C(=O)N1CCC[C@H]1C(=O)N[C@@H](CCCNC(N)N)C(=O)N[C@@H](CCCNC(N)N)C(=O)N[C@@H](CCCNC(N)N)C(N)=O)C(C)C)C(C)C
protein: Grb2(N-terminal SH3 domain), PDB entry 3gbq
  Kd: 3.5 µM (active)

## C[C@H](N)C(=O)N1CCC[C@H]1C(=O)N1CCC[C@H]1C(=O)N[C@@H](CO)C(=O)N[C@@H](CC(N)=O)C(=O)N1CCC[C@H]1C(=O)N1CCC[C@H]1C(=O)N1CCC[C@H]1C(=O)N[C@@H](CCCNC(N)N)C(=O)N1CCC[C@H]1C(=O)N1CCC[C@H]1C (H-APPSNPPP[Orn(CH(NH2)2)]P-X1)
protein: tandem SH3domains of p47phox, PDB entry 1ov3
  Kd: 0.19 µM (active)

## H-VPPPVPPPPS-OH
protein: Ponsin, PDB entry 2o9v
  Kd: 288 µM (active)

## H-GGRRPYIL-OH
protein: Neurotensin Receptor 1 Mutant TM86V Delta-IC3A, PDB entry 3zev
  Kd: 0.0023 µM (active)

## H-GTCVAARTRPVLSY-OH
protein: WD REPEAT-CONTAINING PROTEIN 5, WDR5, PDB entry 4cy1
  Kd: 0.181 µM (active)

## CNC(=O)C[C@@H]1NC(=O)c2csc(n2)-c2ccc(-c3nc(N(CCCCC(=O)O)C(=O)OC4CCC(C(=O)O)CC4)cs3)nc2-c2csc(n2)-c2csc(n2)[C@H]([C@@H](O)c2ccccc2)NC(=O)CNC(=O)c2nc(sc2COC)[C@H](C(C)C)NC(=O)c2nc1sc2C (some centres not stated)
protein: E. coli K-12 Elongation factor Tu 1, PDB entry 3u2q
  Kd: 0.006 µM (active)

## NCc1csc2ccc(Br)cc12
protein: CATIONIC TRYPSIN, PDB entry 4abf
  Kd: 24 µM (active)

## NCc1csc2ccccc12
protein: CATIONIC TRYPSIN, PDB entry 4abb
  Kd: 31 µM (active)

## CO[C@H]1O[C@H](CNS(=O)(=O)c2c(C)cc(C)cc2C)[C@@H](O)[C@H](O)[C@@H]1O
protein: FUCOSE-BINDING LECTIN PA-IIL, PDB entry 3zdv
  Kd: 3.3 µM (active)

## H-SGRGK(Ac)G-OH
protein: ATPase family AAA domain-containing protein 2 ATAD2A bromodomain, PDB entry 4tt2
  Kd: 22 µM (active)

## NC(=O)C[C@H](NC(=O)CNC(=O)CNC(=O)[C@H](CCCNC(N)N)NC(=O)CNC(=O)CNC(=O)CNC(=O)CNC(=O)[C@@H](N)CO)C(=O)NCC(=O)NCC(=O)NCC(=O)NCC(=O)NCC(=O)NCC(=O)O (H-SGGGG[Orn(CH(NH2)2)]GGNGGGGGG-OH)
protein: Outer membrane porin 1a (Ia;b;F)(OmpF), PDB entry 3o0e
  Kd: 1.8 µM (active)

## Nc1nc2cc3nc(NCCN4CCCCC4)[nH]c3cc2c(=O)[nH]1
protein: Queuine tRNA-ribosyltransferase TGT, PDB entry 4q4o
  Kd: 0.0343 µM (active)

## O=c1[nH]cnc2cc3nc(NCCN4CCOCC4)[nH]c3cc12
protein: Queuine tRNA-ribosyltransferase TGT, PDB entry 4q4r
  Kd: 0.369 µM (active)

## O=c1[nH]cnc2cc3nc(NCCN4CCCCC4)[nH]c3cc12
protein: Queuine tRNA-ribosyltransferase TGT, PDB entry 4q4p
  Kd: 0.407 µM (active)

## CNc1nc2cc3nc(N)[nH]c(=O)c3cc2[nH]1
protein: Queuine tRNA-ribosyltransferase TGT, PDB entry 4q4s
  Kd: 0.112 µM (active)

## O=c1[nH]cnc2cc3nc(NCc4cccs4)[nH]c3cc12
protein: Queuine tRNA-ribosyltransferase TGT, PDB entry 4q4q
  Kd: 1.64 µM (active)

## N#C/C(=C\c1ccncc1)C(=O)NCc1ccccc1
protein: RIO-type serine/threonine-protein kinase Rio1, PDB entry 4jin
  Kd: 2.28 µM (active)

## C[N+](C)(C)CCCC[C@H](N)C(=O)N[C@@H](CCC(N)=O)C(=O)O (H-[Lys(Me3)]-Gln-OH)
protein: Polycomb protein EED, PDB entry 3k26
  Kd: 400 µM (active)

## C[C@@H](O)[C@H](N)C(=O)N[C@@H](CCCC[N+](C)(C)C)C(=O)N[C@@H](CCC(N)=O)C(=O)O (H-Thr-[Lys(Me3)]-Gln-OH)
protein: Os05g0196500 protein, PDB entry 4igq
  Kd: 30.1 µM (active)

## H-IGTDKELSDLLDFSAMFS-OH
protein: eTAFH domain of AML1-ETO, PDB entry 2knh
  Kd: 7 µM (active)

## CC[C@H](C)[C@H](NC(=O)[C@H](CC(=O)O)NC(=O)[C@H](Cc1ccccc1)NC(=O)[C@H](CC(C)C)NC(=O)[C@H](CC(=O)O)NC(=O)CNC(=O)[C@@H](NC(=O)[C@@H](NC(=O)[C@H](CCCCN)NC(=O)[C@H](CC(C)C)NC(=O)[C@H](CCCNC(N)N)NC(=O)[C@H](CCCNC(N)N)NC(=O)[C@H](CO)NC(=O)[C@H](CC(C)C)NC(=O)[C@H](CC(N)=O)NC(=O)[C@H](CCC(=O)O)NC(=O)[C@H](CCSC)NC(=O)[C@@H](N)[C@@H](C)O)C(C)C)[C@@H](C)O)C(=O)N[C@@H](CCSC)C(=O)O (H-TMENLS[Orn(CH(NH2)2)][Orn(CH(NH2)2)]LKVTGDLFDIM-OH)
protein: M11, the BCL-2 Homolog of Murine Gamma-herpesvirus 68, PDB entry 3bl2
  Kd: 1.58 µM (active)

## H-TFKEVANAVKISASLM-OH
protein: Calmodulin, PDB entry 2mg5
  Kd: 0.7 µM (active)

## CSCC[C@H](NC(=O)[C@H](CC(C)C)NC(=O)CNC(=O)[C@@H](NC(=O)[C@H](CC(N)=O)NC(=O)[C@H](CCC(=O)O)NC(=O)[C@H](Cc1ccc(O[P+](O)(O)O)cc1)NC(=O)[C@@H](N)C(C)C)C(C)C)C(=O)O (H-V[X1]ENVGLM-OH)
protein: Grb2 SH2 domain, pY-Clamp Ptpn11_pY580, PDB entry 4jmg
  Kd: 0.0015 µM (active)
